Test results published in the supplement of paper PMC10338343.
± gives the standard deviation.

Legend:
[1] = system: MILI (PIWIL2) piRISC loaded with L1MC piRNA (26 nt); assay: pre-steady-state target cleavage rate (min^-1); guide: L1MC piRNA 5'p-UAACUAAAUACUAUGCAAGCUGUAGG; higher = faster piRNA-guided slicing of the target
Procedure, shortened: (§1)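 The method was Cleave-'n-Seq, in which uncleaved targets from a transcribed, DNA-blocked target RNA library were sequenced after exposure to active affinity-purified piRISC carrying one synthetic guide, with or without GTSF1 partner protein. Reactions contained 0.1 nM library, 1 nM piRISC and, where present, 500 nM GTSF1 in HEPES–potassium acetate buffer at 33 °C for 0–8 or 0–960 min. Reads were normalised to depth and to weakly complementary targets, three trials were pooled, and k3 was capped at 0.0001 min^-1. The pre-steady-state cleavage rate came from a burst-and-steady-state fit.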

[2] = system: EfPiwi piRISC loaded with L1MC piRNA (26 nt); assay: pre-steady-state target cleavage rate (min^-1); auxiliary factor: 500 nM Ephydatia muelleri Gtsf1; guide: L1MC piRNA 5'p-UAACUAAAUACUAUGCAAGCUGUAGG; MIWI and MILI are mouse PIWI proteins and EfPiwi is from a freshwater sponge; tags in brackets are library labels; higher = faster piRNA-guided slicing of the target
Procedure, shortened: as §1

[3] = auxiliary factor: 500 nM mouse GTSF1
[4] = auxiliary factor: none (no GTSF1)

Row | Sequence | pre-steady-state target cleavage rate [1, 3] | pre-steady-state target cleavage rate [1, 4] | pre-steady-state target cleavage rate [2]
1 | UCCUGGAUCCAGCUUGCAUAGUAUUUAGUUA | 0.3 ± 0.017 | 0.00437 ± 0.003 | 0.126 ± 0.022
2 | UCCUGGAUGUGCGUGCAUAGUAUUUAGUUA | 0.107 ± 0.012 | 0.0107 ± 0.0032 | 0.00405 ± 0.0027
3 | UCCUGGAACAGCUUGCAUAGUAUUAUAGUUA | 0.149 ± 0.024 | 0.00335 ± 0.0027 | 0.0399 ± 0.015
4 | UCCUGCUACAGGUUGCAUAGUAAUUAGUUA | 0.216 ± 0.032 | 0.00697 ± 0.0026 | 0.00595 ± 0.0019
5 | UCCUCCUCCAGCUUGCAUAGUAUUUAGUUA | 0.265 ± 0.019 | 0.00605 ± 0.0026 | 0.194 ± 0.056
6 | UCCUGCUACAGCUUGCUUAGUAUAUAGUUA | 0.206 ± 0.028 | 0.00313 ± 0.0023 | 0.0125 ± 0.0047
7 | UCCUCCUACAGCUAGCAUAGUUUUUAGUUA | 0.0658 ± 0.011 | 0.00299 ± 0.0026 | 0.00442 ± 0.0017
8 | UCCUCCUUGAGCUUGCAUAGUAUUUAGUAA | 0.217 ± 0.025 | 0.00389 ± 0.0017 | 0.00719 ± 0.0026
9 | UCCUGGAUCAGCUUGCAUAGUACUUUAGUUA | 0.14 ± 0.016 | 0.00672 ± 0.0027 | 0.00735 ± 0.0023
10 | UCCUCCUUGAGCUUGCAUAGUAUUUAGUUA | 0.216 ± 0.018 | 0.0051 ± 0.0021 | 0.0223 ± 0.0062
11 | UCCUGGAUGUCCUUGCAUAGUACUUAGUUA | 0.0548 ± 0.01 | 0.00401 ± 0.0028 | 0.00586 ± 0.0027
12 | UCCUGGAUGUGGUUGCAUAGUUUUUAGUUA | 0.0125 ± 0.0086 | 0.00954 ± 0.0033 | 0.00827 ± 0.0052
13 | UCCUGCUAGAGCUUGGAUAGUAUUUAGUUA | 0.178 ± 0.014 | 0.0074 ± 0.0021 | 0.00499 ± 0.0016
14 | UCCUGGUUCAGCUUGCAUAGUUUUUAGUUA | 0.0483 ± 0.013 | 0.0081 ± 0.0027 | 0.00498 ± 0.0023
